A short description of assay [1]: NCI Yeast Anticancer Drug Screen. Data for the rad50 strain (AID 155).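 Further: 0% = growth of vehicle-only cultures of the same strain.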 Particulars: S. cerevisiae rad50 strain growth inhibition, active compounds read high. The procedure, abridged: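 Inhibition values express reduced yeast growth in compound-treated cultures relative to vehicle-treated controls.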
Assay [2] in a line: NCI Yeast Anticancer Drug Screen. Data for the mec2-1 strain (AID 157). The settings on record: S. cerevisiae mec2-1 strain, active compounds read high. The procedure, abridged:
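Strain: mec2-1 (DNA repair/cell cycle alteration). Compound exposure, then growth measured; inhibition expressed relative to vehicle.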

A short description of assay [3]: NCI Yeast Anticancer Drug Screen. Data for the sgs1 mgt1 strain (AID 161).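 Further: 0% = growth of cultures given vehicle only.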 Particulars: S. cerevisiae sgs1 mgt1 strain, active compounds read high. In a few lines:
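Test agents were incubated with a DNA-repair-mutant yeast strain. Growth was then read and compared against vehicle-treated controls.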

Assay [4] is described as follows: NCI Yeast Anticancer Drug Screen. Data for the cln2 rad14 strain (AID 165).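 Further: 0% = growth equal to vehicle treated cultures.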 Particulars: S. cerevisiae cln2 rad14 strain, active compounds read high. The procedure, abridged:
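Compounds are applied to the cln2 rad14 yeast strain, and growth is then compared with that of vehicle-treated cultures to give inhibition.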

Assay [5] can be described thus: NCI Yeast Anticancer Drug Screen. Data for the bub3 strain (AID 167). Particulars: S. cerevisiae bub3 mutant strain, active compounds read high. In a few lines: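 Steps: expose the mutant yeast strain to compound; grow alongside vehicle-treated cultures; measure growth; express inhibition against the vehicle cultures.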
Assay [6] is described as follows: NCI Yeast Anticancer Drug Screen. Data for the mlh1 rad18 strain (AID 175). Particulars: S. cerevisiae mlh1 rad18 strain growth inhibition, active compounds read high. The procedure, abridged: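 Read-out is yeast growth inhibition, calculated against vehicle-only controls. The compound was applied to a strain engineered with DNA damage repair alterations.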
The mark [7] stands for this setting: at 5.0 µM (retest, dose inferred, filed as 0.5).
Setting [8] is: at 50.0 µM (retest, dose inferred, filed as 5.0).

We go through 10 compounds from PubChem BioAssay (NCI).

Compounds without any hit were thinned out: in the full panel of roughly 79,000, 15% have a hit. Values without a mark were called inactive. Calls of active or inactive are those of the source. No stated cut-off is given here; in the data, active means growth inhibition above about 70%; inactive means the rest.

Turning to `COc1c(/C=C/C=O)cc2c(c1OC)OCO2`, the growth inhibition was 26% in assay [1] (setting [7]); 73% (active) in assay [1] (setting [8]); -1.75% in assay [1] (at 50.0 µM); 17% in assay [2] (setting [7]); 40% in assay [2] (setting [8]); -6.3% in assay [2] (at 50.0 µM). Further, the growth inhibition is 31% in assay [3] (setting [7]); 57% in assay [3] (setting [8]); 19.1% in assay [3] (at 50.0 µM); 27% in assay [4] (setting [7]); 50% in assay [4] (setting [8]); 20.4% in assay [4] (at 50.0 µM). Besides, the growth inhibition is 21% in assay [5] (setting [7]); 54% in assay [5] (setting [8]); 13.5% in assay [5] (at 50.0 µM); 25% in assay [6] (setting [7]); 61% in assay [6] (setting [8]); -11.8% in assay [6] (at 50.0 µM).

With `COc1ccc(OC)c(Cc2cnc3nc(N)nc(N)c3c2C)c1`, the growth inhibition in assay [1] (setting [7]) is 21%; in assay [1] (setting [8]), 35%; in assay [1] (at 50.0 µM) it was 67.5%; in assay [2] (setting [7]) it was 18%; in assay [2] (setting [8]), 74% (active); in assay [2] (at 50.0 µM), 19.7%. Further, the growth inhibition was 12% in assay [3] (setting [7]); 36% in assay [3] (setting [8]); 41.5% in assay [3] (at 50.0 µM); 9% in assay [4] (setting [7]); 19% in assay [4] (setting [8]); 6.45% in assay [4] (at 50.0 µM). Further, the growth inhibition is 13% in assay [5] (setting [7]); 19% in assay [5] (setting [8]); 29.1% in assay [5] (at 50.0 µM); 18% in assay [6] (setting [7]); 23% in assay [6] (setting [8]); -1.5% in assay [6] (at 50.0 µM).

`c1ccc(-c2cccc(-c3ccccn3)n2)nc1`: the growth inhibition was 93% (active) in assay [1] (setting [7]); 99% (active) in assay [1] (setting [8]); 99.4% (active) in assay [1] (at 50.0 µM); 74% (active) in assay [2] (setting [7]); 99% (active) in assay [2] (setting [8]); 99.7% (active) in assay [2] (at 50.0 µM). Besides, the growth inhibition was 91% (active) in assay [3] (setting [7]); 99% (active) in assay [3] (setting [8]); 99.5% (active) in assay [3] (at 50.0 µM); 81% (active) in assay [4] (setting [7]); 99% (active) in assay [4] (setting [8]); 99.1% (active) in assay [4] (at 50.0 µM). Also, the growth inhibition was 96% (active) in assay [5] (setting [7]); 99% (active) in assay [5] (setting [8]); 99.2% (active) in assay [5] (at 50.0 µM); 83% (active) in assay [6] (setting [7]); 99% (active) in assay [6] (setting [8]); 99.5% (active) in assay [6] (at 50.0 µM).

On to `CCCCCCCCCCCC1=NCCCN1CCCC`, for which the growth inhibition in assay [1] (setting [7]) is 10%; in assay [1] (setting [8]), 99% (active); in assay [1] (at 50.0 µM) it was 88.3% (active); in assay [2] (setting [7]), 0%; in assay [2] (setting [8]), 99% (active); in assay [2] (at 50.0 µM) it was 99.2% (active). Further, the growth inhibition was 26% in assay [3] (setting [7]); 100% (active) in assay [3] (setting [8]); 84.3% (active) in assay [3] (at 50.0 µM); 4% in assay [4] (setting [7]); 99% (active) in assay [4] (setting [8]); 72% (active) in assay [4] (at 50.0 µM). Besides, the growth inhibition in assay [5] (setting [7]) was 22%; in assay [5] (setting [8]), 100% (active); in assay [5] (at 50.0 µM), 98.7% (active); in assay [6] (setting [7]), 28%; in assay [6] (setting [8]), 99% (active); in assay [6] (at 50.0 µM) it was 95.3% (active).

Regarding `CCC(C)(O)Cc1ccc(Cl)cc1` (stereo not given), the growth inhibition in assay [1] (setting [7]) was 4%; in assay [1] (setting [8]), -3%; in assay [1] (at 50.0 µM) it was -14.7%; in assay [2] (setting [7]), 1%; in assay [2] (setting [8]), -2%; in assay [2] (at 50.0 µM), 41.9%. Also, the growth inhibition is 0% in assay [3] (setting [7]); -1% in assay [3] (setting [8]); 1.65% in assay [3] (at 50.0 µM); 3% in assay [4] (setting [7]); -5% in assay [4] (setting [8]); -39.8% in assay [4] (at 50.0 µM). The growth inhibition in assay [5] (setting [7]) is -6%; in assay [5] (setting [8]), -7%; in assay [5] (at 50.0 µM), -23.3%; in assay [6] (setting [7]), 3%; in assay [6] (setting [8]) it was -5%; in assay [6] (at 50.0 µM), -6.8%.

For `CC1=C(Cl)C[C@@H](/C(C)=C\Cl)O[C@@]1(O)C(Br)Br`, the growth inhibition in assay [1] (setting [7]) is 31%; in assay [1] (setting [8]) it was 92% (active); in assay [1] (at 50.0 µM), 91.8% (active); in assay [2] (setting [7]) it was 24%; in assay [2] (setting [8]), 94% (active); in assay [2] (at 50.0 µM) it was 93.4% (active). Further, the growth inhibition in assay [3] (setting [7]) is 40%; in assay [3] (setting [8]) it was 93% (active); in assay [3] (at 50.0 µM) it was 93.5% (active); in assay [4] (setting [7]), 20%; in assay [4] (setting [8]), 90% (active); in assay [4] (at 50.0 µM), 91.2% (active). Further, the growth inhibition in assay [5] (setting [7]) was 40%; in assay [5] (setting [8]), 91% (active); in assay [5] (at 50.0 µM), 92.3% (active); in assay [6] (setting [7]), 65%; in assay [6] (setting [8]) it was 92% (active); in assay [6] (at 50.0 µM), 15.1%.

For `C=C1C(=O)C2=CC1CCC(=O)C1(C)CCC(OC(C)=O)C(C)(C)C1CC2O` (stereo not given), the growth inhibition in assay [1] (setting [7]) is 16%; in assay [1] (setting [8]), 52%; in assay [1] (at 50.0 µM) it was 82.1% (active); in assay [2] (setting [7]) it was 10%; in assay [2] (setting [8]) it was 70% (active); in assay [2] (at 50.0 µM), 82.8% (active). The growth inhibition in assay [3] (setting [7]) was 12%; in assay [3] (setting [8]) it was 46%; in assay [3] (at 50.0 µM), 78.7% (active); in assay [4] (setting [7]), 16%; in assay [4] (setting [8]), 40%; in assay [4] (at 50.0 µM), 65%. Besides, the growth inhibition in assay [5] (setting [7]) is 15%; in assay [5] (setting [8]) it was 83% (active); in assay [5] (at 50.0 µM), 87% (active); in assay [6] (setting [7]), 15%; in assay [6] (setting [8]), 65%; in assay [6] (at 50.0 µM), 73.7% (active).

Regarding `O=C1CSC(=S)N1Cc1cccnc1`, the growth inhibition in assay [1] (setting [7]) is 1%; in assay [1] (setting [8]), 19%; in assay [1] (at 50.0 µM), 45.4%; in assay [2] (setting [7]), 4%; in assay [2] (setting [8]), 47%; in assay [2] (at 50.0 µM) it was 34%. Besides, the growth inhibition in assay [3] (setting [7]) was 6%; in assay [3] (setting [8]) it was 24%; in assay [3] (at 50.0 µM), 42.9%; in assay [4] (setting [7]), 32%; in assay [4] (setting [8]), 33%; in assay [4] (at 50.0 µM), 1.95%. In addition, the growth inhibition was -22% in assay [5] (setting [7]); 48% in assay [5] (setting [8]); 61.8% in assay [5] (at 50.0 µM); -4% in assay [6] (setting [7]); 72% (active) in assay [6] (setting [8]); 54.9% in assay [6] (at 50.0 µM).

In the case of `O=C1C(=O)c2cccnc2-c2ncccc21`, the growth inhibition in assay [1] (setting [7]) is 93% (active); in assay [1] (setting [8]) it was 98% (active); in assay [1] (at 50.0 µM), 90.8% (active); in assay [2] (setting [7]) it was 95% (active); in assay [2] (setting [8]), 98% (active); in assay [2] (at 50.0 µM), 93.6% (active). The growth inhibition in assay [3] (setting [7]) is 95% (active); in assay [3] (setting [8]), 99% (active); in assay [3] (at 50.0 µM) it was 93.2% (active); in assay [4] (setting [7]) it was 73% (active); in assay [4] (setting [8]), 96% (active); in assay [4] (at 50.0 µM) it was 91% (active). Besides, the growth inhibition in assay [5] (setting [7]) is 96% (active); in assay [5] (setting [8]) it was 98% (active); in assay [5] (at 50.0 µM), 92.2% (active); in assay [6] (setting [7]), 94% (active); in assay [6] (setting [8]), 98% (active); in assay [6] (at 50.0 µM), 91.5% (active).

On to `OC(c1cc(C23CC4CC(CC(C4)C2)C3)nc2c(Cl)cc(Cl)cc12)C1CCCCN1` (stereo not given), for which the growth inhibition in assay [1] (setting [7]) is 99% (active); in assay [1] (setting [8]), 98% (active); in assay [1] (at 50.0 µM), 98.7% (active); in assay [2] (setting [7]), 99% (active); in assay [2] (setting [8]) it was 99% (active); in assay [2] (at 50.0 µM), 98.8% (active). Also, the growth inhibition is 99% (active) in assay [3] (setting [7]); 99% (active) in assay [3] (setting [8]); 68.9% in assay [3] (at 50.0 µM); 99% (active) in assay [4] (setting [7]); 98% (active) in assay [4] (setting [8]); 99.1% (active) in assay [4] (at 50.0 µM). The growth inhibition in assay [5] (setting [7]) is 99% (active); in assay [5] (setting [8]), 98% (active); in assay [5] (at 50.0 µM) it was 98.5% (active); in assay [6] (setting [7]) it was 99% (active); in assay [6] (setting [8]) it was 98% (active); in assay [6] (at 50.0 µM) it was 98.8% (active).
